Screens deposited in PubChem BioAssay by National Center for Advancing Translational Sciences (NCATS).
Pf Dd2 growth = Plasmodium falciparum Dd2 growth inhibition. P. falciparum Dd2 growth, SYBR Green, 72 h. Potency, µM (highest dose often 28.9 µM), for the others: at the top dose activity, negative = inhibition, hits mostly inhibitors. 120,000 compounds, 4.3% hits; active = well fitted inhibition curve with a large enough effect;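 also: plate controls were DMSO vehicle for no effect and reference drug for full effect; nearly all actives have a fitted effect of over 65% in size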
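Infected erythrocytes (Dd2, 0.3% parasitemia, 2.5% hematocrit final) are added to compound in RPMI-1640/Albumax II medium, grown 72 h at 37C in low oxygen, then lysed with saponin/Triton-X containing SYBR Green and read by fluorescence.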
Starred values were filed as active, the others as inactive; i = inactive; ! = a repeat was not active; [ ] = dose if it differs, or a comment. Many of the other results were omitted from the sample, so hits are more common in it than they were. Potency is read from the fitted curve at half-maximal effect.

SMILES	Pf Dd2 growth
CCCn1ncc(CN2CCC(Cc3cccc(C(F)(F)F)c3)(C(=O)OCC)CC2)c1C	12.6µM*
O=C(Cc1cccc(Cl)c1)N1CCC2(CC1)COc1ccccc1[S+](=O)([O-])N2	-10.4%
Cc1ncsc1CN1CCCCCNC(=O)[C@@H]2CCC[C@@H]21	i
COc1ccc(NC(=O)c2oc3ccc(S(=O)(=O)N4CCCCC4)cc3c2C)cc1Cl	11.2µM*
Cc1ccc2nc(C3CCN(Cc4cccc(-c5cccnc5)c4)CC3)[nH]c(=O)c2c1	8.91µM*!
Cc1nc([C@H]2CCN(Cc3cccnc3)C[C@H]2NC(=O)C2CC2)n[nH]1	29.5%
Cc1noc(-c2ccc3c(c2)OCO3)c1C(=O)NCc1cc(F)cc(F)c1	i
CC(=O)N[C@H]1C[C@@H](Cc2cc(CN(C)C)on2)C1(C)C	-17.1%[44.1 µM]
CCC(=O)N(C1CCOCC1)C1CCN(Cc2ccc(C(F)(F)F)cc2)CC1	-23.8%
COc1ccc(NC(=O)O[C@@H]2C=C[C@H](c3c(C)nn(-c4ccc(C)c(Cl)c4)c3C)C2)cc1	i
CC(C)NC(=O)N1CCC2(CC1)C(=O)NCN2C(=O)Cc1c[nH]c2ccccc12	7.9%
COCCn1c(=O)n([C@H]2CCCN(C(=O)c3cc(F)ccc3F)C2)c2ncccc21	4.4%
FC(F)Oc1ccccc1CN(CC1CCN(C2CCCC2)CC1)CC1CCCO1 (centres undefined)	7.08µM*
CN(C)c1ccc2ncc(Nc3cccc(C(F)(F)F)c3)n2n1	i
COc1ccc(C(=O)N2CCCN(S(=O)(=O)c3ccccc3)CCC(=O)NCC2)cc1F	-18.8%
C=CCc1ccccc1OCCN(C)Cc1nc(C)ccc1O	8.91µM*
CCCS(=O)(=O)N[C@@H]1CN(c2ncccn2)C[C@H]1CN(C)C	i
COc1cccc(-c2cc3c(=O)n(CCNC(=O)c4ccc(Cl)cc4)ccn3n2)c1	12.0%
Cc1ccc(S(=O)(=O)N2CCC(Oc3ncccc3C(=O)N(C)C)C2)cc1F (centres undefined)	-23.0%
COc1cc(C(=O)NC2CCCN(c3ncccn3)C2)cc(OC)c1OC (centres undefined)	-10.6%
O=C(c1ccccn1)N1CCC(c2nc(-c3cccnn3)no2)CC1	2.9%
CCn1c2ccccc2c2cc(CN3CCN(Cc4ccccc4F)CC3)ccc21	i
COc1cccc(C(=O)c2sc(Nc3ccc(C)cc3C)c(S(=O)(=O)c3ccccc3)c2N)c1	10µM*
CCOc1ccc(NC(=O)Cn2nc(Cc3ccncc3)c3ccccc3c2=O)cc1	-8.1%
COc1ccc(CNC(=O)N2CCCCCNC(=O)[C@@H]3CCCC[C@@H]32)cc1	-16.2%
SMILES	Pf Dd2 growth
O=C(NCc1nnc2ccccn12)[C@H]1CNC[C@H](C(=O)N2CCOCC2)C1	2.3%
CN(CC1CCOC1)C(=O)Nc1ccc(F)cc1 (centres undefined)	i[5.79 µM]
O=C(Nc1ccc2c(c1)OCCO2)C1CCN(C(=O)N2CC3CC(C2)[C@H]2CCCC(=O)N2C3)CC1 (some centres undefined)	i
O=C(c1cccnc1)N1CCN2C(=O)N(C3CCCCC3)C[C@H]2C1	38.5%[44.1 µM]
CCC(=O)Nc1cc(C(=O)NCc2ccc(N3CCN(C)CC3)cc2)c2ccc(C)nc2c1	10µM*
CCn1nccc1C(=O)N1CCC(Cc2noc(C3CCOCC3)n2)C1 (centres undefined)	7.5%
O=C(NCc1nnc2cc(-c3nc(C4CC4)no3)ccn12)c1c(F)cccc1F	i
NS(=O)(=O)c1ccc(CNC(=O)Cn2nc3c(cc2=O)CCCCC3)cc1	-13.1%
C#CCNC(=O)[C@H]1O[C@H](CCN(C)CCN(C)C)CC[C@@H]1O	10.9%[44.1 µM]
CC(=O)N1CCc2cc(S(=O)(=O)CCC(=O)N3CCC(Cc4nncn4CC4CC4)CC3)ccc21	-16.3%
CCOc1ccccc1CN1CCC2(CCN([S+](=O)([O-])c3ccc(C)cc3)CC2)Oc2ccccc21	3.98µM*
CCN1CCSc2ccc(C(=O)NCc3ccc(OC)cc3)cc21	-21.2%
O=C(N[C@@H]1CN(C(=O)Nc2ccccc2)CCC[C@H]1O)c1ccc(OCc2ccccc2)cc1	-16.0%
COc1cc(NC(=O)N[C@H]2CO[C@H]3[C@@H]2OC[C@@H]3Nc2nccc(-c3ccc(-c4ccccc4)cc3)n2)cc(OC)c1	-27.1%
Cc1cc(CNC(=O)c2cccc(F)c2F)c2[nH]c(C)c(C)c2c1	10µM*
Cc1cnc(CC2CCN(S(=O)(=O)c3cn(C)cn3)C2)n1C(C)C (centres undefined)	-12.2%
COc1ccc(NC(=O)c2ccc(-c3nc(CSc4ccccc4)c(C)o3)cc2)cc1OC	i
CCOC(=O)c1c(NC(=O)COc2ccc(Cl)cc2C)sc2c1CCCCC2	-6.9%
CS(=O)(=O)N1CCCN(C(=O)CCc2c[nH]c3ccccc23)CCNC(=O)CC1c1ccccc1 (centres undefined)	i
COc1ccc(Cl)cc1S(=O)(=O)N1CCc2nn(C)c(=O)n2CC1	47.8%
O=c1[nH]c(C2CCCN(Cc3ccccc3)C2)nn1-c1ccccc1 (centres undefined)	-22.1%[44.1 µM]
COc1ccc(CN2CCOc3ccc(C(=O)NCc4ccccc4F)cc3C2)cc1OC	i
O=C(Nc1ccc(O)c(-c2nc3ccccc3o2)c1)c1cccs1	35.9%
CCc1ccc(NC(=O)c2cc3c(=O)n(Cc4cccs4)ccc3nc2C)cc1	12.6µM*
Cc1nc(C2CCCN(C(=O)Cc3ccc(S(C)(=O)=O)cc3)C2)n[nH]1 (centres undefined)	19.8%
SMILES	Pf Dd2 growth
Cn1cc(CN2CCN(C(=O)c3c[nH]c4ccccc34)CC2)ccc1=O	-11.6%
N#Cc1ccc(CN2CCC3(CC2)CC(c2cccc(C(F)(F)F)c2)=NO3)cc1	-24.4%
Cc1cc(C(=O)N2CC(N(C)Cc3cccnc3)C2)n[nH]1	1.1%
CCOc1ccc(CNC(=O)c2cc3c(=O)n(C)c4ccccc4c3s2)cc1	12.8%
CCC1=Nc2cc(C(=O)NC(C)c3ccccc3)ccc2Sc2ccc(Cl)cc21 (centres undefined)	8.91µM*
Cc1nn(-c2ccc(F)cc2)c(C)c1[C@@H]1C=C[C@@H](NS(=O)(=O)c2cccs2)C1	i
CCn1cc(S(=O)(=O)c2ccc(C)cc2C)c(=O)c2cc(F)c(N3CCCCC3)cc21	11.2µM*
COc1cccc(-c2cc(C(=O)Nc3cc(Cl)ccc3O)on2)c1	1µM*
CCN1c2cc(C(=O)Nc3cc(C)ccc3OC)ccc2C(=O)N2CCCCCC21 (centres undefined)	6.31µM*
CCOc1ccc(CN2CC[C@@](C)(O)[C@H](N3CCCC3)C2)cc1OC	-11.8%[5.79 µM]
CN(C)C(=O)N1CCc2nc(-c3ccccc3)nc(-c3ccc(Cl)cc3)c2C1	i
OCc1ccc(-c2cc(-c3ccncc3)c3cncn3c2)cc1	-5.6%[44.1 µM]
CC(C)CCNC(=O)Cn1cc(S(=O)(=O)Cc2ccc(F)cc2)c2ccccc21	51.2%
CCCN1C[C@@H](CO)[C@H](c2nc(CCOC)no2)C1	-7.2%
CC(C)=CCN1CCC2(CCC(CNc3ncncn3)O2)CC1 (centres undefined)	-26.4%
Cc1cccc(N(C)C(=O)C(Cc2ccccc2)NS(=O)(=O)c2cccc3nsnc23)c1 (centres undefined)	6.6%
Cc1ccc(CNC(=O)c2ccc3c(c2)c(C)c(C)n3Cc2ccccc2)o1	-28.8%
COCCN1CCC(N2CCN(C(=O)c3ccc(F)c(F)c3)CC2)C1=O (centres undefined)	-1.0%
Cc1ccc(C2Cn3nnc(-c4nc(-c5ccccc5C)no4)c3CO2)c(C)c1 (centres undefined)	-24.9%
Cn1c(=O)c2c(-c3cccc(Br)c3)n(CCO)cc2n(C)c1=O	i
